Among the test systems are T-47D breast; BT-549 breast; MDA-MB-435 melanoma; SW-620 colon; MCF7 breast; HCT-116 colon; HCC-2998 colon; KM12 colon.
Assay in all cases: NCI-60 one-dose screen, 48 h (100 = growth as untreated, 0 = no growth, -100 = all killed)
Common to all, as to conditions: 10 µM unless noted

SMILES strings stand for the structures. The panel holds about 83,000 compounds, 20% with a hit somewhere; the sample as a whole holds those more often.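 Note: values are percent growth. 100 is the growth of untreated cells, values between 100 and 0 indicate rising inhibition; between -100 and 0 indicates cell death.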 Unmarked numbers belong to inactive results. Active and inactive are the calls of the source. Rule for the calls: active = growth percent below 10; inactive = the rest.

As for `CCCCCCNC(=O)Oc1ccc(/C(=C(\C)c2ccc(OC)cc2)c2ccc(OCCN(C)C)cc2)cc1`, the growth in the test on T-47D breast is 68.1%; in the test on BT-549 breast it was 85.1%; with MDA-MB-435 melanoma it was 87.7%; in the test with SW-620 colon, 83.6%; in the test on MCF7 breast, 23.6%; with HCT-116 colon it was 37.2%. Besides, the figures for the growth in the test with HCC-2998 colon and in the test on KM12 colon were 88.3% and 99.2%, respectively.
For the molecule `CN1CCN(c2ccc3c(c2)nc(NNC(=O)c2ccncn2)c2cccn23)CC1`, the growth was 32.7% in the test on T-47D breast; 45.2% in the test on BT-549 breast; 27.5% in the test with MDA-MB-435 melanoma; 22.8% in the test with SW-620 colon; 17.6% in the test on MCF7 breast; 23.6% with HCT-116 colon. The growth with HCC-2998 colon is 22.3%; in the test with KM12 colon, 17.4%.
As for `Cn1nc(Nc2ccccc2)c(C(=O)NN)c1N`, the growth was 95.4% in the test on T-47D breast; 129% with BT-549 breast; 105% with MDA-MB-435 melanoma; 99.8% with SW-620 colon; 89.7% in the test on MCF7 breast; 113% in the test on HCT-116 colon. Moreover, the growth was 107% with HCC-2998 colon and 99.4% with KM12 colon.
For `C=C(C)C(=O)O[C@H]1C[C@@]2(C)OC(=CC2=O)[C@H](C)[C@H](O)[C@H]2OC(=O)C(=C)[C@@H]21`, the growth in the test on T-47D breast is 22.2%; in the test with BT-549 breast, 68.9%; in the test with MDA-MB-435 melanoma, 76.3%; in the test with SW-620 colon it was 17.3%; in the test with MCF7 breast it was 22.1%; in the test on HCT-116 colon, 33.4%. Also, the growth with HCC-2998 colon is 114%; in the test with KM12 colon, 84.1%.
On to `CCc1ccc(NC(=O)N[C@@H](Cc2cc(F)cc(F)c2)C(=O)N[C@@H]2C(=O)N3CCC[C@H]3C(=O)N3CCO[C@H](C)[C@H]3C(=O)N[C@@H](CO)C(=O)N3C[C@H](C)C[C@H]3C(=O)O[C@H]2C)c(F)c1`, for which the growth in the test with T-47D breast is 35.7%; in the test on BT-549 breast, 33.3%; in the test on MDA-MB-435 melanoma it was 20.3%; in the test on SW-620 colon, 35.7%; with MCF7 breast it was 15.7%; in the test on HCT-116 colon it was 11.6%. In addition, the growth was 26% in the test on HCC-2998 colon and 39.6% in the test with KM12 colon.
As for `CN1CCN(c2ccc(C(=O)/C=C/c3ccc(Cl)c(C(F)(F)F)c3)cc2)CC1`, the growth is 29.6% in the test on T-47D breast; 109% with BT-549 breast; 13.7% in the test on MDA-MB-435 melanoma; 1.29% (active) in the test on SW-620 colon; 7.85% (active) in the test with MCF7 breast; 16.1% in the test on HCT-116 colon. Besides, the growth in the test on HCC-2998 colon was 33.7%; with KM12 colon, 27.3%.
Take `O=C1Nc2ccc(Cl)cc2/C1=C/c1ccc(OCc2ccc(F)cc2)cc1`: the growth in the test with T-47D breast was 102%; with BT-549 breast, 107%; in the test with MDA-MB-435 melanoma, 93%; in the test with SW-620 colon it was 102%; in the test on MCF7 breast it was 84.6%; in the test on HCT-116 colon it was 88.5%. Also, the growth in the test with HCC-2998 colon was 102%; with KM12 colon it was 98.8%.
For `O=C(/C=C/c1cn(-c2ccccc2)nc1-c1ccc(Cl)cc1)c1cc2ccccc2oc1=O`, the growth with T-47D breast was 44.1%; in the test with BT-549 breast it was 92.5%; with MDA-MB-435 melanoma, 57.6%; in the test on SW-620 colon, 74%; in the test on MCF7 breast, 33.9%; with HCT-116 colon, 25.4%. For the same molecule, the growth in the test on HCC-2998 colon was 102%; in the test with KM12 colon it was 80.3%.
Consider `CS(=O)(=O)c1nccc(-c2c(-c3ccc(F)c(OCCc4ccc(F)cc4)c3)nc3sccn23)n1`, for which the growth is -75.5% (active) with T-47D breast; 57.2% with BT-549 breast; 87.2% with MDA-MB-435 melanoma; 67.1% in the test on SW-620 colon; -61% (active) in the test with MCF7 breast; 47.6% in the test on HCT-116 colon. For the same molecule, the growth is -91% (active) with HCC-2998 colon and -42.9% (active) in the test on KM12 colon.
For the molecule `O=C(NNc1nc2cc(F)cc(F)c2n2cccc12)c1ccncn1`, the growth in the test with T-47D breast is -1.57% (active); in the test on BT-549 breast, 12.2%; in the test with MDA-MB-435 melanoma, 26.3%; in the test with SW-620 colon, 20.8%; in the test on MCF7 breast it was 4.99% (active); with HCT-116 colon it was 18.6%. For the same molecule, the growth with HCC-2998 colon was 57.5%; in the test on KM12 colon, 21.6%.
Take `C#CCOc1ccccc1C(Nc1ccccc1)c1nnnn1C1CCCCC1` (centres undefined): the growth in the test on T-47D breast is 93%; in the test with BT-549 breast, 109%; in the test with MDA-MB-435 melanoma, 101%; in the test with SW-620 colon it was 104%; in the test with MCF7 breast, 94.3%; in the test on HCT-116 colon it was 84.3%. For the same molecule, the growth with HCC-2998 colon was 106%; in the test on KM12 colon it was 94.6%.
Take `CCCCCCNC(=O)Oc1ccc(/C(=C(\C)c2ccc(Cl)cc2)c2ccc(OCCN(C)C)cc2)cc1`: the growth with T-47D breast was 54.8%; in the test on BT-549 breast, 77.4%; with MDA-MB-435 melanoma, 85.3%; in the test on SW-620 colon it was 21.3%; in the test with MCF7 breast it was 10.8%; in the test on HCT-116 colon it was 18.7%. The growth in the test with HCC-2998 colon is 71.4%; with KM12 colon, 83.1%.
Take `CCN1C(=O)N(CC)C2SC(N/N=C/c3cccs3)=NC21` (centres undefined): the growth in the test on T-47D breast is 68.8%; in the test on BT-549 breast, -40% (active); in the test on MDA-MB-435 melanoma it was -31.7% (active); in the test with SW-620 colon, 19.8%; with MCF7 breast it was 17.3%; in the test with HCT-116 colon, 3.01% (active). Also, the figures for the growth in the test with HCC-2998 colon and in the test on KM12 colon were 15.4% and 6.21% (active), respectively.

Source of the values: PubChem BioAssay (NCI).
